In the supplement of paper PMC10849652:
The full data set covers some 7,900 targets. This sample favours those with a hit. About 0.6% of all pairs of compound and target were hits.

The targets below were run with c1cn2cc(-c3ccc4cn[nH]c4c3)nc(Nc3ccc(N4CCOCC4)cc3)c2n1 [entospletinib] (assay: log2 fold change, soluble protein after heating vs DMSO (PISA); higher = thermal stabilisation; K562 cells, 10 uM, 30 min; active = over 0.2 and 3.5 SD of the protein, either way, in both replicates (recomputed)).
In short: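 Values are thermal stability changes relative to control samples and are taken from duplicates. They are stated as log2 fold changes. Before quantification by TMTpro 16plex LC-MS/MS with equalised channel sums, K562 cells at 2×10^6 cells/mL were treated with 10 μM compound for 30 min, heated in aliquots for 3 min across 48°C-58°C, pooled, extracted in PBS with 0.5% NP-40 at 4°C, and centrifuged at 21,000xg for 90 min to give the soluble supernatant.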

UniProt Q8NCC3, sequence (Q8NCC3 whole entry, looked up): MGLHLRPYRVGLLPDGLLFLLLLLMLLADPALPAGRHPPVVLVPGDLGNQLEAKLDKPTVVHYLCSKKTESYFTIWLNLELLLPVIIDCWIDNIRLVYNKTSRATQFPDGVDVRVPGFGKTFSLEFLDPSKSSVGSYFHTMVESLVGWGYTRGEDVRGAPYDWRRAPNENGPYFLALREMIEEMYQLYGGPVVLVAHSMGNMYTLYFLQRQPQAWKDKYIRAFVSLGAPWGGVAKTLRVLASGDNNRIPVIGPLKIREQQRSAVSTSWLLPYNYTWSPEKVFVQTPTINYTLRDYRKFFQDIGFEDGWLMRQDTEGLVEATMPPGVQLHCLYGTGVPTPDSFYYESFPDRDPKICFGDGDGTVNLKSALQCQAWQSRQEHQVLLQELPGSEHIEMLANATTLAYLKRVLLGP
UniProt O15355, sequence (O15355 whole entry, looked up): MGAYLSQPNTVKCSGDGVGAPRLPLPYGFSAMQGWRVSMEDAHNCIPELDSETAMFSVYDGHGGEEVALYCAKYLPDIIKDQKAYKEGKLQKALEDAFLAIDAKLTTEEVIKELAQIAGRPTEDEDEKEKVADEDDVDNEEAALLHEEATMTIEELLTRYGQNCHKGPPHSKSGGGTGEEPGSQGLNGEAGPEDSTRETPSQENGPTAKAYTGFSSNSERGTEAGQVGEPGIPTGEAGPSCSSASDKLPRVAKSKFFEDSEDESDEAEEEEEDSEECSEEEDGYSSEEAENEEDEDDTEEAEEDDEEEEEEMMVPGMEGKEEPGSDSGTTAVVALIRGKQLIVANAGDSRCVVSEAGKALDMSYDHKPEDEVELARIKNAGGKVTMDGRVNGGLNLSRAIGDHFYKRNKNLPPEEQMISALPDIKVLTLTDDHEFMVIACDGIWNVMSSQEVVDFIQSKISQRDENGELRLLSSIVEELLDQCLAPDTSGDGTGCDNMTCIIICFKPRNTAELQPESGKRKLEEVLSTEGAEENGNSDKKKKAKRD
UniProt O60925, sequence (O60925 whole entry, looked up): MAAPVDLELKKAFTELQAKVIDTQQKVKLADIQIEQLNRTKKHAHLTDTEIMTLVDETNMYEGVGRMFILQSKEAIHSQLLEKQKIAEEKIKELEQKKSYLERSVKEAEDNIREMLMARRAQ
UniProt Q16822, sequence (Q16822 whole entry, looked up): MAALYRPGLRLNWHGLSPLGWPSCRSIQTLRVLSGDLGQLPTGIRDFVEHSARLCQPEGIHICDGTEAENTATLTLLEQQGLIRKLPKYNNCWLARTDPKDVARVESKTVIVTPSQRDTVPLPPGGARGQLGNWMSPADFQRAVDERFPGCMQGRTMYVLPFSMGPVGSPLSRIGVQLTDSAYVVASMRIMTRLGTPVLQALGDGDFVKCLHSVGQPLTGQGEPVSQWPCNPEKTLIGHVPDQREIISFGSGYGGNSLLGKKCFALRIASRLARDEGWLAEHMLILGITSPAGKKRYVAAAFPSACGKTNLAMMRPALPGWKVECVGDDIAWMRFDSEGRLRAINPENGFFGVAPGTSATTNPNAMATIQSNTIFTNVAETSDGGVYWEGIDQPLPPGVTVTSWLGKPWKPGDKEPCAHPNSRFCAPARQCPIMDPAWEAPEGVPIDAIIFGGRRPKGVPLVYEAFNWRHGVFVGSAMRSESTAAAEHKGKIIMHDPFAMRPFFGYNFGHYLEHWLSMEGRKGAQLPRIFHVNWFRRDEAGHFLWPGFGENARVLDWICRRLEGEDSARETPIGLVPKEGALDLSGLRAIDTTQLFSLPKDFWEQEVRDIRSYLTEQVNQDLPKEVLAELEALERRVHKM
UniProt P28340, sequence (P28340 whole entry, looked up): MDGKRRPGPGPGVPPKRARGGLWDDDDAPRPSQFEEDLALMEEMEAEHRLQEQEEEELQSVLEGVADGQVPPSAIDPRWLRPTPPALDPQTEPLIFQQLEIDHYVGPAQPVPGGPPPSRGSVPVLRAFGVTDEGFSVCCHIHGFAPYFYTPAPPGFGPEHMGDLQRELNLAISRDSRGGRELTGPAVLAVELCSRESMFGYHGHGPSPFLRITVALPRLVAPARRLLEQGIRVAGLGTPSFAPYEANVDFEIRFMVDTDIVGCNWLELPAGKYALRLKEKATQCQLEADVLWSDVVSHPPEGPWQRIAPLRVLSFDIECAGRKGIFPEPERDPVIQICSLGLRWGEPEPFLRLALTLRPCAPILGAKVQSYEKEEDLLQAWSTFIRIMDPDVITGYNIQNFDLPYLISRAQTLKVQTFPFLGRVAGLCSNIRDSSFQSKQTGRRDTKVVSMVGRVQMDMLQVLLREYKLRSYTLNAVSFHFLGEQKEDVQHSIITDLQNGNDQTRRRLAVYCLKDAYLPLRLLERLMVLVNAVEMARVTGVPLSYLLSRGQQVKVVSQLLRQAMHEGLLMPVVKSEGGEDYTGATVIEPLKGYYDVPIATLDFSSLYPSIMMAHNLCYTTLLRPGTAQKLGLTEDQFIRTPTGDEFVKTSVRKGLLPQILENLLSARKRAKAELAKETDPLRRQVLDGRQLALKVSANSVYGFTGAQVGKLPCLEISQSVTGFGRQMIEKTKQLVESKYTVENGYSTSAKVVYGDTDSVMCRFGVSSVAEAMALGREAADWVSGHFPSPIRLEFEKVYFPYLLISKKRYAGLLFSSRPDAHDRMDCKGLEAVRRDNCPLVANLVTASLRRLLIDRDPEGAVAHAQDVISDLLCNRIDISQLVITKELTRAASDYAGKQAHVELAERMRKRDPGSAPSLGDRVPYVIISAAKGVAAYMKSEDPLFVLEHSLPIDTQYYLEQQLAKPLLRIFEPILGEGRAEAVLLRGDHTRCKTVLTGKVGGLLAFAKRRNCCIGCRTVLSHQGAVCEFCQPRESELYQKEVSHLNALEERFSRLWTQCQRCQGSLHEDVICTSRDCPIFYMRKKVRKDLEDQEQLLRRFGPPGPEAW
UniProt Q504Q3, sequence (Q504Q3 whole entry, looked up): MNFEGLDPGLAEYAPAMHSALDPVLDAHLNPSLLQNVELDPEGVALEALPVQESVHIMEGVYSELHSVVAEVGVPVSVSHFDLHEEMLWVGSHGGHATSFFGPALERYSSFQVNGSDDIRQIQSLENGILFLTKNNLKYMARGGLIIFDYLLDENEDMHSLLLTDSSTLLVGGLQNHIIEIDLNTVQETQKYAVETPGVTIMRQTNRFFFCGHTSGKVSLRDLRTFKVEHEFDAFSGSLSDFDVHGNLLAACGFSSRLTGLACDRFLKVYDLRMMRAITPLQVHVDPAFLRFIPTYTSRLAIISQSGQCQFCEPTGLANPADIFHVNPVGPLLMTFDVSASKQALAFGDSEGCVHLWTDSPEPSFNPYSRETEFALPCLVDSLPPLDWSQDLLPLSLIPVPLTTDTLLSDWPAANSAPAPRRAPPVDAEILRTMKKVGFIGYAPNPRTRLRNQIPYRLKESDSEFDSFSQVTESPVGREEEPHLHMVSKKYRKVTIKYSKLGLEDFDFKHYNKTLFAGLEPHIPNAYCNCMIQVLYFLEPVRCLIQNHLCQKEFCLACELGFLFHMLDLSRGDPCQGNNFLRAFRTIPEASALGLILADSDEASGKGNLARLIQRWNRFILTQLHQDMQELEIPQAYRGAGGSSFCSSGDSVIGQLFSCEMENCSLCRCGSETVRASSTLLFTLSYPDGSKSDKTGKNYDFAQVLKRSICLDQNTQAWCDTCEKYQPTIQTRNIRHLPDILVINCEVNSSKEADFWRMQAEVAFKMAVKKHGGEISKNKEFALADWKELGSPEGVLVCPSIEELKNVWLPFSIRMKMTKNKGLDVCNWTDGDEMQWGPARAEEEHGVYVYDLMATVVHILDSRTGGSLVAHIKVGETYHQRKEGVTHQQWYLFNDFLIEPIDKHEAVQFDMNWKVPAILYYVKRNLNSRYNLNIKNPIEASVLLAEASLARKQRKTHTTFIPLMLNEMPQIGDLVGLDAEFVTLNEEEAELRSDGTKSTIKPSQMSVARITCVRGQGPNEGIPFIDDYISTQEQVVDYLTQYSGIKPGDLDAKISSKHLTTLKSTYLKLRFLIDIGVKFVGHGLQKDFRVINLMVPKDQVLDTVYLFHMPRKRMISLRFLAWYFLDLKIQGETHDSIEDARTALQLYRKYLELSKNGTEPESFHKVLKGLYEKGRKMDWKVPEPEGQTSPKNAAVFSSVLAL
UniProt O00625, sequence (O00625 whole entry, looked up): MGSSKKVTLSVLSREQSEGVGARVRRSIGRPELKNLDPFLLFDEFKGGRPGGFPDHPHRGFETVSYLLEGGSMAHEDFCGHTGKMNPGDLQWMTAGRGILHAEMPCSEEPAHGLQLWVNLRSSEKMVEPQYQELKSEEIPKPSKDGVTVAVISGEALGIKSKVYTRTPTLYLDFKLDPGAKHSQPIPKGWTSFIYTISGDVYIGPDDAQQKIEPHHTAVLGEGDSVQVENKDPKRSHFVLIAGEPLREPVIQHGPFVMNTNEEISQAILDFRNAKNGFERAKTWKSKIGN
UniProt Q12974, sequence (Q12974 whole entry, looked up): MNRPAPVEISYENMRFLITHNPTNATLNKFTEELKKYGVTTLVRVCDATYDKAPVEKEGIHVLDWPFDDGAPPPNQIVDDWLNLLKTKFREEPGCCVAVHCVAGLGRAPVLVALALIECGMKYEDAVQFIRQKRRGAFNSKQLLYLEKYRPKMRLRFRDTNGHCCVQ
UniProt O43741, sequence (O43741 whole entry, looked up): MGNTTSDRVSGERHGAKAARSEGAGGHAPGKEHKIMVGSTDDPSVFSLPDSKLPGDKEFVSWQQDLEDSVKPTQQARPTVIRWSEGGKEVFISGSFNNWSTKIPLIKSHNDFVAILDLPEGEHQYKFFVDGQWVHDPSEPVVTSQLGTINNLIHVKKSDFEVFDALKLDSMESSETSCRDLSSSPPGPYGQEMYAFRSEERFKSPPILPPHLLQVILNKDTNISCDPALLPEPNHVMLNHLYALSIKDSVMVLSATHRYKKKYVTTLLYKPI

log2 fold change, inactive:
PSMC3 (UniProt P17980) 0
PUF60 (UniProt Q9UHX1) -0.017
PTP4A2 (UniProt Q12974) -0.019
PRKAB2 (UniProt O43741) -0.12
PDE4DIP (UniProt E9PS60) -0.01
PTPA (UniProt Q15257) -0.004
PDE2A (UniProt O00408) 0.015
PSMD3 (UniProt O43242) 0.049
PRPF4B (UniProt Q13523) 0.09
PPP2R5A (UniProt Q15172) 0.001
PDS5A (UniProt Q29RF7) 0.039
PAN2 (UniProt Q504Q3) -0.151
POLD1 (UniProt P28340) 0.001
PARG (UniProt Q86W56) -0.015
PLK1 (UniProt P53350) -0.022
POLR3B (UniProt Q9NW08) 0
PCYT1B (UniProt Q9Y5K3) 0.057
PLA2G15 (UniProt Q8NCC3) -0.063
PSMD13 (UniProt Q9UNM6) 0.049
PPM1G (UniProt O15355) 0.094
PLBD2 (UniProt Q8NHP8) -0.038
PCK2 (UniProt Q16822) -0.057
PIR (UniProt O00625) 0.028
PFDN1 (UniProt O60925) -0.089
